# Nrf2 activator: qHTS of Nrf2 Activators; AREc32 ARE-luciferase reporter (MCF7-derived line), luminescence, 24 h; Potency, µM (titrated, usually from 46.1 µM), without a hit: at the highest dose activation, usual class: activators; 410,000 compounds, 0.31% hits; AID 624171, 2012; further: % of control where 0% means no effect; nearly all actives have a fitted effect of over 65% in size
#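 For detection, Steady-Glo was added and plates sat 30 min at RT; before that, AREc32_Fluc cells grown overnight in OPTI-MEM/5% FBS had been treated with 23 nL compound for 24 hr at 37 deg C.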
# A549 tox-1: Nrf2 qHTS screen for inhibitors: counterscreen for cytotoxicity; 390,000 compounds, 0.16% hits; AID 504648, 2011; Potency, µM (doses to about 46 µM), without a hit: at the top dose activity change, negative = cytotoxicity, most hits filed as inhibitors; A549 ARE-Fluc cells, CellTiter-Fluor viability, 18-24 h; further: on the % scale 0 is the no-effect control and ±100 the full control effect
#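 A549 ARE-Fluc cells in 5% FBS OPTI-MEM, 5000 cells/well, rested 2 h then exposed to compounds in concentration-response for 18-24 h at 37 °C. Viability by CellTiter-Fluor fluorescence (Ex 405/Em 525) after 30 min; luciferase luminescence (BugLite, 15 min, RT) read afterwards.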
# ATXN2 expr inh: Primary qHTS for Inhibitors of ATXN expression; Potency, µM (highest dose often 57 µM), for the others: at the top dose activity change, negative = inhibition, most hits filed as inhibitors; HEK-293 ATXN2-luciferase reporter, luminescence, 24 h; 360,000 compounds, 0.72% hits; further: on the % scale 0 is the no-effect control and ±100 the full control effect; nearly all actives have a fitted effect of over 55% in size
#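 ATXN2-luciferase reporter cells (luciferase flanked by upstream and downstream ATXN2 gene portions) were treated 24 h at 37 °C with compounds at up to 57 uM. SteadyGlo luminescence gave expression; GF-AFC fluorescence gave viability.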
# Nrf2 inh: Nrf2 qHTS screen for inhibitors. A549 ARE-Fluc reporter, luciferase luminescence, 18-24 h. Potency, µM (titrated, usually from 46 µM), for the others: top-dose activity change, negative = inhibition, most hits filed as inhibitors. 360,000 compounds, 2.1% hits. AID 504444, 2011; further: on the % scale 0 is the no-effect control and ±100 the full control effect; nearly all actives have a fitted effect of over 60% in size
#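 In this cell-based qHTS, ARE-driven firefly luciferase in A549 cells reports Nrf2 activity; the luminescent signal after BugLite lysis is the measured value, with a prior CellTiter-Fluor read for cell health.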
# S2 tox: Viability Counterscreen for Primary qHTS for Inhibitors of ATXN expression; 400,000 compounds, 0.49% hits; AID 651635, 2014; S2 cells (HEK-293 line with an ATXN2-luciferase reporter) viability, CellTiter-Fluor protease fluorescence, 24 h; Potency, µM (top dose mostly 56.7 µM), most hits filed as cytotoxic; further: nearly all actives have a fitted effect of over 40% in size
# FLuc enzyme inh: Nrf2 qHTS screen for inhibitors: Purified Fluc Biochemical Counterscreen for Hit Validation | shares compounds with Nrf2 inh | purified firefly luciferase, luminescence inhibition | Potency, µM (series often up to 57.5 µM), without a hit: top-dose activity change, negative = inhibition, most hits filed as inhibitors | 1,400 compounds, 4% hits | AID 720522, 2013; further: on the % scale 0 is the no-effect control and ±100 the full control effect; nearly all actives have a fitted effect of over 65% in size
# Target sequence (P08659 whole entry, looked up): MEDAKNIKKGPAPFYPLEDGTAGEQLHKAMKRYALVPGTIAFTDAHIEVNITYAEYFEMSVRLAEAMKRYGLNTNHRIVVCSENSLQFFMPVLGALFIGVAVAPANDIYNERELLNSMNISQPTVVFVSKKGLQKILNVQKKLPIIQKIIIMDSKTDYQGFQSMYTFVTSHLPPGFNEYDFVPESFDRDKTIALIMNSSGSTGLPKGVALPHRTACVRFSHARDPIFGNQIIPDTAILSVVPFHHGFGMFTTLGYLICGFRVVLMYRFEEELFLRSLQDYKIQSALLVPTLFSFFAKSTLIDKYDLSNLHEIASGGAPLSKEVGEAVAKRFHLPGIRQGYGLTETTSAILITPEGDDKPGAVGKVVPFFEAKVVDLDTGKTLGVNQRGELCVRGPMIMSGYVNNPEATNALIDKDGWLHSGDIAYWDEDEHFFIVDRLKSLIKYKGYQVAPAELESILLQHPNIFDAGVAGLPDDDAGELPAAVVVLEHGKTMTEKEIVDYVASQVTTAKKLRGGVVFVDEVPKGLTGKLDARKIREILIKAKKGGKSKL
# A549 tox-2: Nrf2 qHTS screen for inhibitors: A549 ARE-Fluc Cytotoxicity Counterscreen for Hit Validation. 1,400 compounds, 2% hits. Potency, µM (top dose mostly 46.1 µM), inactives show top-dose activity change, negative = cytotoxicity, actives largely listed as inhibitors. AID 720523, 2013. A549 ARE-Fluc cells, cytotoxicity counterscreen. shares compounds with Nrf2 inh;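 further: cells exposed to compounds for 18 to 24 hours; on the % scale 0 is the no-effect control and ±100 the full control effect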
# Nrf2 ARE inh: Nrf2 qHTS screen for inhibitors: Nrf2 A549 ARE-Fluc Confirmation Assay for Hit Validation. shares compounds with Nrf2 inh. A549 ARE-firefly luciferase reporter, luminescence. Potency, µM (highest dose often 46.1 µM), for inactives: at the top dose activity change, negative = inhibition, actives largely listed as inhibitors. 1,400 compounds, 74% hits. AID 720524, 2013; further: on the % scale 0 is the no-effect control and ±100 the full control effect; nearly all actives have a fitted effect of over 65% in size
# The depositor's hits bear a star; i = inactive; ? = inconclusive; . = not tested or not shown; [ ] = dose if it differs, or a comment. In the library only some 2.9% were active in any assay of this set; here they are far more common. The call rests on the fitted dose curve; in most records, active means well fitted curve in the direction sought with a large enough effect; inconclusive means small, poorly fitted or top-dose-only effect, or another doubt; inactive means no such curve, though single readings can be large; an effect the other way counts as inactive or inconclusive. Potency means the concentration at half of the fitted maximal effect.
SMILES,Nrf2 activator,A549 tox-1,ATXN2 expr inh,Nrf2 inh,S2 tox,FLuc enzyme inh,A549 tox-2,Nrf2 ARE inh
COc1ccc2c(c1)c(=O)c(C(=O)c1ccc(Cl)cc1)cn2CC(=O)Nc1ccc2c(c1)OCCO2,-1.2%,-1.2%,?,0.5%,?,.,.,.
CC(=O)c1cccc(NC(=O)c2cccn(Cc3cccc(C)c3)c2=O)c1,2.7%,3.0%,0.0%,.,?,.,.,.
Oc1ccc([C@H]2CNCc3c2ccc(O)c3O)cc1O,.,.,-20.5%,.,?,.,.,.
CC(=O)c1cccc(NC(=O)c2cc3c(s2)-c2c(C)cccc2OC3)c1,2.5%,-17.2%,?,7.31µM*,i,-14.0%,-21.7%,6.51µM*
C[C@H]1CCCC=CC2C[C@H](O)C[C@@H]2[C@H](O)C=CC(=O)O1 (stereo partly drawn),.,.,?,.,.,1.4%,?,0.231µM*
CCCCCCn1c(=O)c(C(=O)Nc2cnccn2)c(O)c2ccccc21,0.0%,?,?,4.11µM*,?,-0.9%,?,5.17µM*
N#CC(C#N)=NNc1ccc(S(=O)(=O)N2CCCC2)cc1,2.5%,?,-8.5%,-19.1%,?,.,.,.
CC(=O)OC1CC(OC2C(O)CC(OC3C(O)CC(OC4CCC5(C)C(CCC6C5CCC5(C)C(C7=CC(=O)OC7)C(O)CC65O)C4)OC3C)OC2C)OC(C)C1OC1OC(CO)C(O)C(O)C1O (stereo not drawn),-2.5%,?,-80.2%,0.326µM*,i,3.7%,?,0.291µM*
Cc1oc(-c2cccs2)nc1CSCC(=O)N1CCC2(CC1)OCCO2,4.7%,13.3%,0.6%,3.4%,i,.,.,.
COc1cc(C[C@@H](C)N)c(OC)cc1I,0.5%,-23.2%,-5.9%,?,i,0.9%,-7.1%,0.1%
C=CCn1c(O)c(C(C)=NCc2cccnc2)c(=O)[nH]c1=O,2.4%,6.4%,6.7%,-26.2%,i,.,.,.
N#Cc1cc(NC(=O)c2ccc(Cl)cc2)ccc1Sc1ccccc1,0.2%,.,?,.,?,.,.,.
O=C(N[C@@H]1N=C(c2ccccc2F)c2cccc3c2N(CC3)C1=O)c1cc2ccccc2[nH]1,.,.,84.0%,.,i,.,.,.
CCCCC[C@H]1CCCCC[C@@H](O)C[C@@H](O)[C@@H](O)/C=C/C(=O)O1,0.1%,.,2.2%,.,i,.,.,.
COc1ccc(NC(=O)CCc2nc(C3=CCN(Cc4cccc(C)c4)CC3)no2)c(OC)c1,0.5%,5.0%,-21.7%,.,i,.,.,.
CN(C)c1ccc(-[n+]2c(-c3ccccc3)cc(-c3ccccc3)cc2-c2ccccc2)cc1,0.3%,?,?,2.91µM*,?,-2.6%,?,3.66µM*
COc1cccc(NC(=O)CCc2nc(-c3ccc(C(C)(C)C)cc3)no2)c1,-3.9%,-2.9%,?,0.259µM*,i,2.39µM*,-4.8%,0.92µM*
Cc1ccc(-c2cc(-c3ccc(C)cc3)[n+](-c3ccccc3)c(-c3ccc(C)cc3)c2)cc1,-3.1%,?,?,2.59µM*,.,4.5%,5.8µM*,.
COc1ccccc1N=c1scc(-c2ccc(S(=O)(=O)N3CCCC3)cc2)n1C,-0.8%,-17.3%,.,3.66µM*,.,1.0%,-25.7%,6.51µM*
COc1ccc(CNC(=O)CSCc2cnn(-c3ccccc3)c2-n2cccc2)cc1OC,-0.2%,-9.3%,.,9.2µM*,.,1.6%,-21.7%,8.2µM*
CCc1ccc(-c2nc(CSCC(=O)N3CCN(c4ccc(F)cc4)CC3)c(C)o2)cc1,0.4%,-20.2%,.,7.31µM*,.,-14.3%,-7.3%,.
COc1cc(CC(C)N)cc(OC)c1OC (stereo not drawn),.,.,9.3%[116 µM],.,?,.,.,.
COc1ccc(-c2nc(CSCC(=O)N3CCC4(CC3)OCCO4)c(C)o2)cc1OC,4.0%,.,-10.7%,-11.6%,i,.,.,.
O=c1[nH]c(O)c(N=Nc2ccc(Cl)c(S(=O)(=O)Nc3ccccc3Cl)c2)c(=O)[nH]1,?,-8.2%,-10.2%,?,?,.,.,.
C[C@H]1C[C@@H](C)C(=O)[C@@H]([C@H](O)CC2CC(=O)NC(=O)C2)C1,-2.1%,?,1.12µM*,0.411µM*,i,0.1%,-27.2%,13µM*
SMILES,Nrf2 activator,A549 tox-1,ATXN2 expr inh,Nrf2 inh,S2 tox,FLuc enzyme inh,A549 tox-2,Nrf2 ARE inh
C#CCN(C[C@@H]1[C@@H](OC(=O)Nc2c(C)noc2C)[C@@H](OC(=O)Nc2c(C)noc2C)Cn2c(=O)n(CCCCCC)c(=O)n21)S(=O)(=O)c1ccc(C)cc1,3.8%,.,-4.6%,.,i,.,.,.
COc1ccc(CN2CCN(C(=O)Cc3ccccc3)CC2)cc1OC,0.0%,.,.,.,i,.,.,.
COc1ccc(-c2nc(CSCC(=O)N3CCN(c4ccc(F)cc4)CC3)c(C)o2)cc1,-0.3%,-8.0%,.,3.26µM*,.,-12.2%,-24.0%,7.31µM*
COC(=O)[C@]12OC[C@]34C([C@@H](O)[C@@H]1O)[C@]1(C)CC(=O)C(O)=C(C)[C@@H]1C[C@H]3OC(=O)[C@H](O)[C@@H]24 (stereo partly drawn),-2.8%,?,?,1.3µM*,?,-0.6%,?,1.46µM*
CCOC(=O)c1ccc(-[n+]2c(-c3ccccc3)cc(-c3ccccc3)cc2-c2ccccc2)cc1,-0.4%,-1.2%,0.0%,-23.6%,?,.,.,.
C=CCn1c(O)c(C(C)=NCc2cc(OC)cc(OC)c2)c(=O)[nH]c1=O,0.2%,0.0%,?,7.31µM*,i,2.0%,-14.1%,14.6µM*
Cc1cc2c(cc1C)-n1c(-c3ccccc3)c3c(=O)n(C)c(=O)n(C)c3c1C(c1ccco1)N2 (stereo not drawn),0.3%,0.0%,10.5%,?,i,.,.,.
CC(=O)OC1CC2(O)C3CCC4CC(O)CCC4(C)C3CCC2(C)C1C1=CC(=O)OC1 (stereo not drawn),-2.2%,?,0.316µM*,0.0651µM*,?,2.1%,?,0.058µM*

# Screening results: PubChem, National Center for Advancing Translational Sciences (NCATS)
